Measurements published in PubChem BioAssay AID1490 (National Center for Advancing Translational Sciences (NCATS), 2009).
Several values for one entry are separate records, joined by “and”; a condition that tells them apart may be missing. Equal entries are not always repeated. About 11,000 (3.5%) of roughly 310,000 compounds were called active. About 4% were inconclusive and are not listed. This excerpt belongs to a sample that is enriched for actives. A number with no mark means an inactive call. The call rests on the fitted dose curve; in most records, active means well fitted inhibition curve with a large enough effect; inconclusive means small, poorly fitted or top-dose-only effect, or another doubt; inactive means no such curve, though single readings can be large or run the other way.

biological target: 4'-phosphopantetheinyl transferase ffp (Bacillus subtilis) (UniProt Q9F4F7); experiment: qHTS Assay for Inhibitors of Bacillus subtilis Sfp phosphopantetheinyl transferase (PPTase); conditions: Biochemical Sfp PPTase activity;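 further: the enzyme is Sfp with the accession as filed and its product quenches rhodamine fluorescence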;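 on largest response in the series, negative = inhibition: 0% = enzyme reaction without inhibitor and -100% = no enzyme wells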
Source text: Assay Submitter: Michael Burkart, University of California, San Diego
Screening Center PI: Austin, C.P.
Screening Center: NIH Chemical Genomics Center [NCGC]
The covalent attachment of a phosphopantetheinyl (4'-PP) arm to a variety of synthases and other proteins is a key posttranslational protein modification. The 4'-PP is installed on the proteins post-translationally from coenzyme A (CoA) on a conserved serine residue by action of phosphopantetheinyl transferase (PPTase) enzymes. Phosphopantetheinylation is essential for synthase activity, and removal of the PPTase gene precludes natural product synthesis in microorganisms, or in the case of fatty acid biosynthesis, renders the organism unviable. PPTase enzymes belong to a distinct structural superfamily. Within bacteria, these enzymes are grouped into two classes based upon primary structure, the AcpS-Type and Sfp-Type PPTases.
Sfp-type PPTases, corresponding to an activator of surfactin production in Bacillus subtilis, are responsible for modifying type I polyketide and nonribosomal peptide synthases of prokaryotes. Sfp-type PPTases are responsible for the activation of a variety of pathogen-associated virulence factors. Among these compounds are toxins such as mycolactone from Mycobacterium ulcerans, siderophores such as vibriobactin from Vibrio cholerae or mycobactin from Mycobacterium tuberculosis, as well as the mycolic acids which form the waxy cell wall of Mycobacteria. The biosyntheses of these natural products are considered attractive targets for drug design.
In search of small molecule Sfp-PPTase inhibitors, a fluorescence quenching assay was developed for detection of Bacillus subtilis Sfp-PPTase enzymatic activity in a miniaturized high-throughput format. The consensus ybbr acceptor peptide […] was N-terminally labeled with Black Hole Quencher-2 (BHQ-2) and used in combination with rhodamine-labeled coenzyme A as a co-substrate.
Inhibition of Sfp-PPTase was detected by recording the fluorescence intensity change over a 30-minute reaction period at a 525 nm excitation and 598 nm emission. Reagents were supplied by Michael Burkart and Timothy Foley, University of California at San Diego.
This BioAssay deposition is for validation of the developed Sfp-PPtase assay.
Assay Buffer: 50 mM Hepes-Na pH 7.6, 10 mM MgCl2, 0.01% Nonidet P-40, and 0.01% BSA.
3 uL of Sfp-PPTase enzyme (final concentration 15 nM) and 1 uL of substrate mixture (final concentration for rhodamine-CoA and BHQ-2-YbbR 5 uM and 12.5 uM, respectively) dispensed in columns 1, 2, 5 - 48. Columns 1 and 2 used to generate neutral control (uninhibited reaction)
Three uL of reagents, consisting of buffer (in columns 3 and 4 as negative control) and Sfp-PPTase (in columns 1, 2, 5 - 48) were dispensed into 1,536-well Greiner black solid bottom plate. Compounds (23 nL) were transferred via Kalypsys pintool equipped with 1,536-pin array. The plate was incubated for 15 min at room temperature, followed by the addition of 1 uL substrate to start the reaction. The plate was then centrifuged at 1000 rpm for 15 seconds, and the fluorescence intensity recorded on a ViewLux High-throughput CCD imager (Perkin-Elmer) using standard BODIPY optics (525 nm excitation and 598 nm emission). The plate was then incubated for 30 minutes, and a second read on the ViewLux was performed. The fluorescence intensity difference over the 30-minute period was used to calculate the respective reaction rate for each well.
Potency means the concentration at half of the fitted maximal effect.

Row | Structure (SMILES) | largest response in the series, negative = inhibition | Potency
1 | CC[N+](C)(CC)CCC[n+]1c(-c2ccccc2)c2cc(N)ccc2c2ccc(N)cc21 |  | 28.2 µM (active) and 50.1 µM (active)
2 | O=P1(Oc2ccccc2)CC(O)C(O)C(COCc2ccccc2)O1 (centres undefined) | -2.12% | 
3 | C=CCN1C(=O)C2(C(C(=O)OCC)=C(N)Oc3c2c(=O)oc2ccccc32)c2ccccc21 (centres undefined) | -13.3% | 
4 | OC(Cn1c2ccccc2c2ccccc21)C[n+]1ccccc1 (centres undefined) | 4.01% | 
5 | CN(C)P(=S)(Nc1ccccc1)C(Cl)(Cl)Cl (centres undefined) | 10.7% | 
6 | CN(C)C(=O)Oc1cc(=O)n2c3c(cccc13)CCC2 | 10.3% | 
7 | C[C@]12CC[C@H](O)C[C@@H]1CC[C@H]1[C@H]2CC[C@]2(C)C(=O)CC[C@@H]12 | -1.51% and 34.7% and 1.49% | 
8 | O=c1[nH]c(O)c(C=Nc2cc(F)cc(F)c2)c(=O)[nH]1 | -4.22% | 
9 | Clc1ccc([C@@H]2C[C@H]3CC[C@@H]2N3)cn1 | 9.37% | 
10 | O=C(N/N=C/c1ccc([N+](=O)[O-])o1)c1cc([N+](=O)[O-])cc([N+](=O)[O-])c1O | -16.6% | 
11 | O=C(O)C1CSC(c2cccnc2)N1 (centres undefined) |  | 56.2 µM (active)
12 | CC(C)Oc1cccc(C(=O)C2CCCN(C3CCOCC3)C2)c1 (centres undefined) | 17.1% | 
13 | Cc1cccc(-n2c(C)nc3cc(C(=O)N4CCC5(CC4)OCCO5)ccc32)c1 | 8.78% | 
14 | CC(C)c1ccc(O)c(CN2CCN(c3ccccc3)CC2)c1 | 7.52% | 
15 | CN(C)CC1CCCCC1OC(=O)c1ccc(Cl)c(Cl)c1 (centres undefined) | -11.6% | 
16 | CN(C)C(=O)Oc1cc(OC(=O)N(C)C)cc(C(O)CNC(C)(C)C)c1 (centres undefined) | 2.1% | 
17 | COc1cc(Cn2c(N)c(C(=O)NCc3ccco3)c3nc4ccccc4nc32)cc(OC)c1OC |  | 56.2 µM (active)
18 | CCOC(=O)c1c(N)n(Cc2ccccc2)c2nc3ccccc3nc12 | 13.5% | 
19 | Fc1cccc(F)c1CN1CCN(Cc2c(F)cccc2F)CC1 | 16% | 
20 | Cc1ccc(-n2c(C)cc(/C=C3\C(=O)NC(=O)N(C)C3=O)c2C)cc1C | -19.1% | 
21 | O=C(O)c1ccccc1NC(=O)C1C2CCC(O2)C1C(=O)O (centres undefined) | 2.88% | 
22 | CCCCCCCCc1[se]c2ccccc2c1Br | 14.5% | 

Row | Structure (SMILES) | largest response in the series, negative = inhibition | Potency
23 | O=C(Nc1cccc2ccccc12)N1CCC2(CC1)OCCO2 | 0.463% | 
24 | C=CCSSCC=C | -26.6% | 
25 | C=CCN(CC=C)C(=O)Nc1ccc(OCC)cc1 | 0.3% | 
26 | O=C1NC(=O)N(c2ccc(F)cc2)C(=O)/C1=C/c1ccc2c(c1)CCCN2Cc1ccccc1 |  | 44.7 µM (active)
27 | C[C@@]12CC[C@H]3[C@@H](CC[C@]4(O)C[C@H](O)CC[C@@]34C=O)[C@]1(O)CC[C@@H]2C1=CC(=O)OC1 | 17.6% | 
28 | CC[C@@H]1CN2CC[C@@H]1C[C@H]2[C@H](O)c1ccnc2ccc(OC)cc12 | 6.78% | 
29 | CC(C)(O)c1[se]c2ccccc2c1I | -14.3% | 
30 | CN(C)CC1Oc2ccccc2OC1(O)c1ccccc1 (centres undefined) |  | 39.8 µM (active)
31 | O=c1c2ccccc2nc(/C=C/c2ccco2)n1-c1ccccc1O |  | 10 µM (active)
32 | CNC(C)[C@@H](O)c1ccccc1 (some centres undefined) | 20.7% | 
33 | COc1cc2c(cc1OC)[C@@H]1C(=O)c3ccc(O)c(CC=C(C)C)c3OC1CO2 (some centres undefined) | 0.512% | 
34 | COc1ccc(CCn2c(O)c(C=NC3CC3)c(=O)[nH]c2=O)cc1OC | 12.3% | 
35 | COc1ccc(C2CC(c3cccs3)=NN2c2nc(C)c(C(C)=O)s2)cc1OC (centres undefined) |  | 39.8 µM (active)
36 | C[C@H]1C/C=C/[C@@H]2[C@@H]3O[C@]3(C)[C@@H](C)[C@H]3[C@H](Cc4ccccc4)NC(=O)[C@]32OC(=O)O/C=C/[C@](C)(O)C1=O | -0.438% | 
37 | CN(C)C1C(=O)C(C(N)=O)=C(O)[C@@]2(O)C(=O)C3=C(O)c4c(O)cccc4[C@@](C)(O)C3C[C@@H]12 (some centres undefined) | -32.6% | 
38 | CC1CCCCN1Cc1cccnc1 (centres undefined) | -23.2% | 
39 | c1ccc(N2CC[C@@]3(CCCNC3)C2)nc1 | -23.5% | 
40 | O=C1NC(=O)C(CCc2ccccn2)(Cc2cccc(Cl)c2Cl)C(=O)N1c1ccc(Br)cc1 (centres undefined) | 4.65% | 
41 | Cc1cc(C)cc(NC(=S)NC2CC3CCCC(C2)N3Cc2cccs2)c1 (centres undefined) | 14.7% | 
42 | COc1ccc(N2C(=O)/C(=C/c3ccco3)C(=O)NC2=S)cc1 |  | 11.2 µM (active)
43 | CNC(=S)N/N=C1\C2CN3CCN(C2)CC1(c1ccccc1)C3 | -18% | 
44 | CCOP(=S)(OCC)C(O)CCCCCn1c(=O)c(F)cn(C2CCCO2)c1=O (centres undefined) | 8.97% | 
